# According to PubChem BioAssay AID602468 (The Scripps Research Institute Molecular Screening Center, 2012):
# The source made the active and inactive calls. No rule for the calls is given here.
# Test system: Neuro-2A
# Test: selectivity across cysteine-reactive proteome – gel-based competitive ABPP, fluorescence, MBM, Neuro-2A, selectivity assay for PME-1 inhibitor project, late-stage follow-up (AID 602468)
# Details: MBM or Neuro-2A, in situ; series mostly up to 0.25 µM
smiles,measurement,value
CC[C@@]1(c2ccc(C)cc2)C(=O)N(C(=O)OC(C)C)N1C(=O)OC(C)C,outcome,inactive
